ELG1 genotoxic: qHTS screen for small molecules that induce genotoxicity in human embryonic kidney (HEK293T) cells expressing luciferase-tagged ELG1; HEK293T ELG1-luciferase reporter, luminescence, 16 h; Potency, µM (doses to about 46 µM), for inactives: at the top dose activity change, positive = activation, actives largely listed as activators; 1.3% of 330,000 active; AID 504466, 2011; further: % of control where 0% means no effect; nearly all actives have a fitted effect of over 60% in size
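HEK293T cells expressing luciferase-tagged ELG1 were treated with compound or DMSO for 16 hr at 37°C. Luciferase activity was then read after 30 min with ONE-Glo at room temperature; rising signal flags genetic stress.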
KinaseGlo FLuc: Counterscreen for Luciferase (Kinase-Glo TM) Inhibition. Luciferin 4-monooxygenase (Photuris pensylvanica), Q27757. Kinase-Glo luciferase, ATP luminescence, 8 min. Potency, µM (highest dose often 38.3 µM), for inactives: top-dose activity change, negative = inhibition, most hits filed as inhibitors. 0.28% of 200,000 active; further: on the % scale 0 is the no-effect control and ±100 the full control effect; nearly all actives have a fitted effect of over 60% in size
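Light output from Kinase-Glo luciferase with luciferin and 10 uM ATP in 50 mM imidazole pH 7.2, KCl, MgCl2, Tween 20, BSA; compound pin-delivered, 8-min ambient incubation, then luminescence read.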
NPC1 prom act: qHTS Assay for NPC1 Promoter Activators; Huh7 NPC1 promoter luciferase reporter, 24 h; Potency, µM (doses to about 9.22 µM), inactives show at the highest dose activation, usual class: activators; 2.4% of 320,000 active; AID 485313, 2010; further: % of control where 0% means no effect; nearly all actives have a fitted effect of over 60% in size
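Luminescence from an NPC1 promoter-driven luciferase reporter in stably transfected Huh7 cells was measured after 24 h compound treatment at 37 °C, followed by 10 min ambient incubation with luciferase detection reagent.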
FLuc modulator: qHTS profiling assay for firefly luciferase inhibitor/activator using purifed enzyme and Km concentrations of substrates (counterscreen for miR-21 project). Luciferin 4-monooxygenase (Photinus pyralis), P08659. purified FLuc, Km substrates, luminescence inhibition. Potency, µM (series often up to 57.5 µM), for the others: at the top dose activity change, negative = inhibition, usual class: inhibitors. 6.9% of 360,000 active. AID 588342, 2011;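 further: plate controls were vehicle for no effect and reference inhibitor for full effect; nearly all actives have a fitted effect of over 55% in size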
Target sequence (P08659 whole entry, looked up): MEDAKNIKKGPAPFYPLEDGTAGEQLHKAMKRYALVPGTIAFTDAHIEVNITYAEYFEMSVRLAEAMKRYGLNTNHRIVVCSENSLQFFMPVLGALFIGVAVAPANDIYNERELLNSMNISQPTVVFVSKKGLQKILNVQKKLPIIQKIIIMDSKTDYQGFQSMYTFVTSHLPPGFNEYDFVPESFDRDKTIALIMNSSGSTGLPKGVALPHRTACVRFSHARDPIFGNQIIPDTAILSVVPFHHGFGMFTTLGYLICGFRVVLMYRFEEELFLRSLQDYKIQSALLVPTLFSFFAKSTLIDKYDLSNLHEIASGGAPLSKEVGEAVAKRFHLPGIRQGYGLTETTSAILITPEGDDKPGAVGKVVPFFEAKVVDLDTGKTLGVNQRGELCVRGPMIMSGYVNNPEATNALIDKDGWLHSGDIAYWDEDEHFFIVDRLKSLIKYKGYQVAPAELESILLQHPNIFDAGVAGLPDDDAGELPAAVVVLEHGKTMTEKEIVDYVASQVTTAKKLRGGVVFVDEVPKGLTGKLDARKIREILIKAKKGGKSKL
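Purified P. pyralis luciferase (10nM final) with 10uM D-luciferin and 10uM ATP (Km levels) in 50mM Tris acetate pH 7.5, 10mM Mg acetate, 0.01% Tween-20, 0.05% BSA; qHTS 6-point titration, ~60 µM downward; luminescence read.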
Rab9 prom act: qHTS Assay for Rab9 Promoter Activators. Huh7 Rab9 promoter-luciferase reporter, luminescence, 24 h. Potency, µM (series often up to 9.22 µM), for the others: at the top dose activation, negative = inhibition, usual class: activators. 2.8% of 320,000 active. AID 485297, 2010; further: % of control where 0% means no effect; nearly all actives have a fitted effect of over 60% in size
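Luciferase signal after 10 min detection reagent at ambient indicates Rab9 promoter upregulation; stably transfected Huh7 cells were treated 24 h with compound in DMSO at 37 °C, 5% CO2.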
SMN2 splice up: qHTS Assay for Enhancers of SMN2 Splice Variant Expression. HEK293 SMN2-luciferase splicing reporter, luminescence, 30-36 h. 2.8% of 210,000 active. AID 1458, 2008. Potency, µM (doses to about 46.1 µM), inactives show at the top dose activity change, positive = activation, hits mostly activators; further: % of control where 0% means no effect; nearly all actives have a fitted effect of over 55% in size
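HEK293 cells carry an SMN2 minigene-luciferase reporter in which exon 7 inclusion puts luciferase in frame. Cells were seeded at 2000 cells/well, attached for 10-12 hours, then exposed to compounds for 30-36 hours at 37C before ONE-Glo luminescence.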
* hit, by the source's call; ? = inconclusive; . = no result given; [ ] = another dose, or the depositor's remark. Rows were chosen to be rich in hits. Some 7.5% of all compounds tested hit in one or more screens of this group. The call rests on the fitted dose curve; in most records, active means well fitted curve in the direction sought with a large enough effect; inconclusive means small, poorly fitted or top-dose-only effect, or another doubt; inactive means no such curve, though single readings can be large; an effect the other way counts as inactive or inconclusive. Potency means the concentration at half of the fitted maximal effect.

SMILES	ELG1 genotoxic	KinaseGlo FLuc	NPC1 prom act	FLuc modulator	Rab9 prom act	SMN2 splice up
O=C(CNC(=O)c1ccccc1)OC1CCCCC1	?	-3.8%	3.98µM*	12µM*	0.891µM*	12.6µM*
COc1cccc(N2CCN(C(=O)c3ccc(C)c(NC(=O)c4nsc5ccccc45)c3)CC2)c1	.	.	.	-1.6%	.	.
O=C(CSc1nc2ccccc2s1)NCC1CCCO1 (stereo not drawn)	9.6%	.	0.8%	-7.8%	18.9%	.
Cc1ccc(C(=O)COC(=O)c2cc(=O)[nH]c3ccccc23)cc1C	20.6µM*	2.0%	2.2%	1.07µM*	?	21.3%
Cc1ccc(O)c(N=Nc2ccc(S(=O)(=O)N3CCCC3)cc2)c1	8.8%	.	?	15.1µM*	?	.
Cc1cccc(N2CCN(C3(c4ccccc4)C(=O)c4ccccc4C3=O)CC2C)c1 (stereo not drawn)	.	.	.	-1.4%	.	-21.1%
O=C(c1cc(-c2ccc(Cl)cc2Cl)on1)N1CCOCC1	0.651µM*	-4.8%	0.398µM*	0.757µM*	0.316µM*	1.26µM*
C[C@H](CO)N1C[C@H](C)[C@@H](CN(C)S(=O)(=O)c2cn(C)cn2)Oc2ccc(NC(=O)Cn3cnnn3)cc2C1=O	2.8%	.	.	.	.	.
O=c1c2c3c(sc2nc2n1CCCCC2)C(O)CCC3 (stereo not drawn)	?	-5.4%	?	?	2.82µM*	.
COC(=O)Cc1ccc(NC(=S)NCCO)cc1	-4.7%	.	-2.0%	-1.4%	-4.2%	.
O=C(O)c1ccccc1-c1noc(-c2ccccc2F)n1	.	.	3.55µM*	9.53µM*	2µM*	.
Cc1ccc(-n2ncc3c(NC4CCCCC4)ncnc32)cc1	.	.	.	0.426µM*	.	.
CCOC(=O)c1ccc(NC(=O)CSc2nc3sc(C(=O)O)c(C)c3c(=O)[nH]2)cc1	2.9%	1.0%	-3.1%	16.9µM*	?	-0.7%
Cn1cc([N+](=O)[O-])c(C(=O)Nc2ccc(-c3nc4ccccc4[nH]3)cc2)n1	?	-2.4%	?	2.69µM*	?	8.91µM*
CC(C)COc1ccc(C(=O)Nc2ccc([N+](=O)[O-])cc2)cc1	-0.3%	-0.9%	17.1%	-8.9%	20.7%	-0.6%
Cc1ccc(OCC(=O)Nc2ccncc2)c(C)c1	12.0%	.	-4.1%	12µM*	3.7%	.
CC(=O)c1cccc(NC(=O)c2cc(C(C)C)on2)c1	9.2µM*	-6.0%	0.631µM*	6.75µM*	4.47µM*	?
Cc1cccc(CCNC(=O)C2CCC(CNS(=O)(=O)c3c(C)cc(C)cc3C)CC2)c1 (stereo not drawn)	.	.	.	-0.6%	.	.
O=C1/C(=C\c2cccs2)N=C(c2cccs2)N1Nc1ccccc1	-5.2%	-6.5%	-2.6%	21.3µM*	-18.3%	-5.6%
CNc1ncnc2c1cnn2-c1ccc(C)c(C)c1	.	.	.	10.7µM*	.	.
CCOc1cc(C(=O)OCC(=O)Nc2cccc(S(=O)(=O)NC3=NCCCCC3)c2)cc(OCC)c1OCC	-5.7%	.	.	.	.	.
Cn1cc(C(=O)N2CCN(c3cccc(C(F)(F)F)c3)CC2)c2c3ccccc3n(C)c2c1=O	.	.	.	2.3%	.	1.0%
CCn1c(/C(C#N)=N/O)nc2ccccc21	-3.6%	-0.8%	0.1%	0.2%	0.7%	-46.4%
COc1cccc(C(=O)NCCn2ccc3ccccc32)c1	?	-0.4%	2.82µM*	19µM*	3.98µM*	7.94µM*
Cc1cccc(-c2cc(C(=O)Nc3cccnc3)c3ccccc3n2)c1	-15.3%	.	-3.0%	15.1µM*	3.8%	.
SMILES	ELG1 genotoxic	KinaseGlo FLuc	NPC1 prom act	FLuc modulator	Rab9 prom act	SMN2 splice up
O=C(CN1C(=O)CCC1=O)c1ccc(-c2ccccc2)cc1	16.7%	-6.1%	24.5%	?	?	3.98µM*
CCOc1ccc(NC(=O)c2cc3c(=O)n4cccc(C)c4nc3s2)cc1	.	.	.	-0.1%	.	3.8%
CC(NC(=O)c1ccccc1)C(=O)OCC(=O)c1ccc(Br)cc1 (stereo not drawn)	6.1%	.	-1.8%	-9.9%	17.3%	.
CCN(c1ccccc1)c1cc(NC)[n+](C)c(C)n1	.	-1.0%	.	.	.	.
CCOC(=O)c1ccccc1NC(=O)c1ccc2c(=O)n3c(nc2c1)CCCCC3	-6.3%	-1.3%	0.0%	?	-3.8%	-21.9%
N#Cc1cc(N)ccc1-n1cccc1	-0.2%	.	-2.2%	2.3%	-1.2%	.
CCOc1ccc(C2=CC(c3cccc(Br)c3)n3c(nc4ccccc43)N2)cc1Cl (stereo not drawn)	.	.	.	13.5µM*	.	.
CCOC(=O)c1ccc(NC(=O)CC2C(=O)N(c3cccc(OC)c3)C(=O)N2CCOC)cc1 (stereo not drawn)	1.1%	-0.6%	-1.5%	-0.7%	-1.2%	3.98µM*
COC(=O)c1ccc(-c2ccc(F)cc2)nc1C	?	-5.0%	3.55µM*	3.38µM*	3.55µM*	?
Clc1ccc2nc(-c3ccc(Cl)nc3)[nH]c2c1	?	.	2.24µM*	12µM*	17.1%[1.84 µM]	.
CC(=O)Cn1cnc2c(cnn2-c2ccc(C)c(C)c2)c1=O	?	.	3.16µM*	23.9µM*	1.58µM*	.
O=C(Nc1ccc(S(=O)(=O)N2CCCCCC2)cc1)c1[nH]ncc1[N+](=O)[O-]	?	.	?	16.9µM*	?	.
Cc1cc(C)cc(NC(=O)Cn2cc3c(n2)CCCCC3)c1	-3.3%	4.4%	3.8%	-0.5%	13.4%	5.0%
S=c1[nH]c(-c2ccccc2)cn1/N=C/c1cccs1	-0.6%	.	1.41µM*	-14.7%	?	.
c1ccc(-c2cnc(-c3ccccc3)nc2)cc1	?	-25.5%	0.562µM*	0.301µM*	0.355µM*	7.08µM*
Oc1ccccc1CNc1cccc2cccnc12	?	-2.0%	2.3%	16.9µM*	27.1%	.
CO/N=C(\C(=O)N[C@@H]1C(=O)N2C(C(=O)[O-])=C(C[N+]3(C)CCCC3)CS[C@@H]12)c1csc(N)n1	.	0.2%[17.1 µM]	.	.	.	-6.9%[20.6 µM]
ClCc1nnc(-c2ccccc2)o1	-1.2%	-3.9%	-3.6%	-8.7%	0.3%	-6.1%
CSc1ccccc1NC(=O)C(=O)c1c[nH]c2ccccc12	12.3%	-0.3%	25.8%	15.1µM*	?	?
O=C(N/N=C/c1ccsc1)c1cc(-c2ccncc2)nc2ccccc12	5.5%	-2.6%	-16.8%	?	-11.4%	7.4%
Cc1ccc(CN2C(=O)N(c3ccc(F)cc3)C(=O)C2CC(=O)Nc2ccc(Cl)cc2)cc1 (stereo not drawn)	.	.	.	-1.1%	.	-8.5%
